Drawing on ChEMBL document CHEMBL2218924, “A broad activity screen in support of a chemogenomic map for kinase signalling research and drug discovery” (Biochem J, 2013), this text covers residual activity for ten molecules.

Assay [1] concerns the target Interleukin-1 receptor-associated kinase 1 (Homo sapiens) (UniProt P51617). As to conditions: at 1 µM.
For assay [2] the target is unchanged. As to conditions: at 10 µM.
The target of assay [3] is T1, Interleukin-1 receptor-associated kinase 4 (Homo sapiens) (UniProt Q9NWZ3).
T1 sequence (whole entry): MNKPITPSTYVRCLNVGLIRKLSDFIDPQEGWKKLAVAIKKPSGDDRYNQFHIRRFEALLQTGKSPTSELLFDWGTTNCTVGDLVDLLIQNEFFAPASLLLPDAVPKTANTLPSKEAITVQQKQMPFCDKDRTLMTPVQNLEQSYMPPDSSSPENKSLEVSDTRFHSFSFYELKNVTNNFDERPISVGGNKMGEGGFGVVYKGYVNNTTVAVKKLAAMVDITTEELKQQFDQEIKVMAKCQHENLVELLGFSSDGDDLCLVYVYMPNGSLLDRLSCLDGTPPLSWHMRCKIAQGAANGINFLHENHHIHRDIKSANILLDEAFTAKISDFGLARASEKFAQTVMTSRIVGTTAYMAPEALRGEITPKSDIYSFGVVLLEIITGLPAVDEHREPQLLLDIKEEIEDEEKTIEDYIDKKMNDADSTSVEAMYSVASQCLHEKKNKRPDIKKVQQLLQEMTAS
As to conditions: at 1 µM.

Assay [4] addresses T1, Interleukin-1 receptor-associated kinase 4 (Homo sapiens). As to conditions: at 10 µM.
Assay [5] has as its target Insulin receptor-related protein (Homo sapiens) (UniProt P14616). As to conditions: at 1 µM.
For assay [6] the target is unchanged. As to conditions: at 10 µM.
For assay [7], the target named is Tyrosine-protein kinase JAK2 (Homo sapiens) (UniProt O60674). As to conditions: at 1 µM.
For assay [8] the target is unchanged. As to conditions: at 10 µM.
Assay [9] has as its target Mitogen-activated protein kinase 9 (Homo sapiens) (UniProt P45984). As to conditions: at 1 µM.
Assay [10] has the same target. As to conditions: at 10 µM.
For assay [11], the target named is Mitogen-activated protein kinase 10 (Homo sapiens) (UniProt P53779). As to conditions: at 1 µM.
Assay [12] has as its target T2, Tyrosine-protein kinase ITK/TSK (Homo sapiens) (UniProt Q08881).
T2 sequence (whole entry): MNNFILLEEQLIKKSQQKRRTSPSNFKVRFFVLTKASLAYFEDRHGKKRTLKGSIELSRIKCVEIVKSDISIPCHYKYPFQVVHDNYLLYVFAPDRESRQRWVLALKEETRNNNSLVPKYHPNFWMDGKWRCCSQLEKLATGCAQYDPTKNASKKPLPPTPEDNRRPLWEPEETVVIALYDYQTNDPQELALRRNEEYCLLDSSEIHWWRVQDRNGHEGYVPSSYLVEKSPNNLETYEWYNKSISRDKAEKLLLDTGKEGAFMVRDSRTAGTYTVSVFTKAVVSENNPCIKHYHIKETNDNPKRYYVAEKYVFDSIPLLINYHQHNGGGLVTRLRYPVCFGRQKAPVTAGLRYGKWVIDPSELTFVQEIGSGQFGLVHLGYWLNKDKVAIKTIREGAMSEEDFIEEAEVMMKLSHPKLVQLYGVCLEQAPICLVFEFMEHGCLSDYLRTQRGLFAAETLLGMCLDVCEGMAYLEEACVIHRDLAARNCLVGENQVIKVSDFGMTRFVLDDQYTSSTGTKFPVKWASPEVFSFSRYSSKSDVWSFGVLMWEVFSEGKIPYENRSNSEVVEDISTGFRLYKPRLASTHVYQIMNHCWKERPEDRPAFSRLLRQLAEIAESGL
As to conditions: at 10 µM.

For assay [13], the target named is T3, Tyrosine-protein kinase JAK3 (Homo sapiens) (UniProt P52333).
T3 sequence (whole entry): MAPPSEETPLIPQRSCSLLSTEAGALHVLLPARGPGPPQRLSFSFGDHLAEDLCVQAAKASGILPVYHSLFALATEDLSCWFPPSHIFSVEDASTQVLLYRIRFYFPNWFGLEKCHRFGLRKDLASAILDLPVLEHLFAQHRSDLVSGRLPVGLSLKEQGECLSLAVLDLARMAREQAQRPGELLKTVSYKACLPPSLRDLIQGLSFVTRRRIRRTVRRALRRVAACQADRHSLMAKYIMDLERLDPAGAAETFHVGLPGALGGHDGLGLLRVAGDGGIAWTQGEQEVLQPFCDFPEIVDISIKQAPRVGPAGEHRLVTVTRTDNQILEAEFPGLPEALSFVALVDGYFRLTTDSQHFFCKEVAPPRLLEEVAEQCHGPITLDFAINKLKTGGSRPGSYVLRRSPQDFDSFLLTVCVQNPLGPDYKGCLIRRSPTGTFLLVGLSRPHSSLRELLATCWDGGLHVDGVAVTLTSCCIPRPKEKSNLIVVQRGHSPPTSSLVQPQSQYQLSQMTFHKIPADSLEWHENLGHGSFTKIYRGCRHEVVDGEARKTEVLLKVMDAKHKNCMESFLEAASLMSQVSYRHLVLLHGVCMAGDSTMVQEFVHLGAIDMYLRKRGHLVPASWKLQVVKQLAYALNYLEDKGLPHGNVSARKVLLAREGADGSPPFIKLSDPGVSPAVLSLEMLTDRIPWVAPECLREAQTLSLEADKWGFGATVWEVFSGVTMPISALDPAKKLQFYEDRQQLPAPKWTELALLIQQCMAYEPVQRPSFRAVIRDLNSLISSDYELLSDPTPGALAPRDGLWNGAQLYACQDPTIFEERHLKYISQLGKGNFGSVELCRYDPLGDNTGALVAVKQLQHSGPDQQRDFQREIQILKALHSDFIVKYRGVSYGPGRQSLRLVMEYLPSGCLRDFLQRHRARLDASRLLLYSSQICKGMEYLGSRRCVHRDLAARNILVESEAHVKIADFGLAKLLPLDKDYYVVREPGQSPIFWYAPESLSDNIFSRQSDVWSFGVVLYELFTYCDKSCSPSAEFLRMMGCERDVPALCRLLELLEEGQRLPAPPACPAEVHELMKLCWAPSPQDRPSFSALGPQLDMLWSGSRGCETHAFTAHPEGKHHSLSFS
As to conditions: at 1 µM.

In assay [14] the target is T3, Tyrosine-protein kinase JAK3 (Homo sapiens). As to conditions: at 10 µM.
Assay [15] addresses T2, Tyrosine-protein kinase ITK/TSK (Homo sapiens). As to conditions: at 1 µM.
Assay [16] concerns the target Mitogen-activated protein kinase 8 (Homo sapiens) (UniProt P45983). As to conditions: at 10 µM.
For assay [17] the target is unchanged. As to conditions: at 1 µM.

Tyrosine-protein kinase JAK2 (Homo sapiens), sequence (O60674 whole entry): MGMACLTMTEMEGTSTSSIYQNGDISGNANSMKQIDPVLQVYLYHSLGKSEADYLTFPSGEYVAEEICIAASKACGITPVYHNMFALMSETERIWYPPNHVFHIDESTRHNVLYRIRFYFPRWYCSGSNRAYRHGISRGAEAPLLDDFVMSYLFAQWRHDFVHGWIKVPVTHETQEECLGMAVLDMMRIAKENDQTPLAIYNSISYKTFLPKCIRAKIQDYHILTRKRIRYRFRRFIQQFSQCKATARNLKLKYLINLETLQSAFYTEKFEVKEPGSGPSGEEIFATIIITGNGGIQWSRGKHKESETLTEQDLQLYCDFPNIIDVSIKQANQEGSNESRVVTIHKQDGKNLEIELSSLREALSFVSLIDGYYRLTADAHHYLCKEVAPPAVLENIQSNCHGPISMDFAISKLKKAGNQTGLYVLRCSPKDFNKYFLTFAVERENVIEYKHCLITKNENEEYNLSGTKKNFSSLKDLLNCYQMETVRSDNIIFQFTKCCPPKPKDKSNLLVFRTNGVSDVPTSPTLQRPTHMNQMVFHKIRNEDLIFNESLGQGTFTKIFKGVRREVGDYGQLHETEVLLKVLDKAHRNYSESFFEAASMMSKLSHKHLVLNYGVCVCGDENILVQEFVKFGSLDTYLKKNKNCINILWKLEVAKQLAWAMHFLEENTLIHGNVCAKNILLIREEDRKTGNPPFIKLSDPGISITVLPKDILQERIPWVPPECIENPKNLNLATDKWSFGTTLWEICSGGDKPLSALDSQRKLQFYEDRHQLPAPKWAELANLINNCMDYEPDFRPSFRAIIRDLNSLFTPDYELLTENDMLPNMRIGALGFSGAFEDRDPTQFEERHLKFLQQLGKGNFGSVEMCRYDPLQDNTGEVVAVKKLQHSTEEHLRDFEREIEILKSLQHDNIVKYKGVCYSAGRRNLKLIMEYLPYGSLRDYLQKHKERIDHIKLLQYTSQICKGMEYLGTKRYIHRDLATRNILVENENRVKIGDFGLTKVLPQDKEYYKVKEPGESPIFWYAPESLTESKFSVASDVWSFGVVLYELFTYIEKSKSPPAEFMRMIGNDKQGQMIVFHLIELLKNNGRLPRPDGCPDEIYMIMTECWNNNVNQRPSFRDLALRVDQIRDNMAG
Mitogen-activated protein kinase 9 (Homo sapiens), sequence (P45984 whole entry, looked up): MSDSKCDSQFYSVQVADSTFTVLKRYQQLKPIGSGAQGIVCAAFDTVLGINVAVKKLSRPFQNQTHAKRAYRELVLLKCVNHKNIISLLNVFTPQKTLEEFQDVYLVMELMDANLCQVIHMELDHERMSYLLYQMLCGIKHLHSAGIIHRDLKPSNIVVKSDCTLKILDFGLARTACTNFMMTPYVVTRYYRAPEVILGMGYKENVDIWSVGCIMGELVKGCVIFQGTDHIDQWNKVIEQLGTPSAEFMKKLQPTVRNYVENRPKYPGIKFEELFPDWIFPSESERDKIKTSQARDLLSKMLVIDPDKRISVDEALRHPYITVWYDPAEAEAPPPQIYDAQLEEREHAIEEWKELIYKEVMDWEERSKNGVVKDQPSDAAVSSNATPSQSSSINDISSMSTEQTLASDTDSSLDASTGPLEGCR
Mitogen-activated protein kinase 10 (Homo sapiens), sequence (P53779 whole entry): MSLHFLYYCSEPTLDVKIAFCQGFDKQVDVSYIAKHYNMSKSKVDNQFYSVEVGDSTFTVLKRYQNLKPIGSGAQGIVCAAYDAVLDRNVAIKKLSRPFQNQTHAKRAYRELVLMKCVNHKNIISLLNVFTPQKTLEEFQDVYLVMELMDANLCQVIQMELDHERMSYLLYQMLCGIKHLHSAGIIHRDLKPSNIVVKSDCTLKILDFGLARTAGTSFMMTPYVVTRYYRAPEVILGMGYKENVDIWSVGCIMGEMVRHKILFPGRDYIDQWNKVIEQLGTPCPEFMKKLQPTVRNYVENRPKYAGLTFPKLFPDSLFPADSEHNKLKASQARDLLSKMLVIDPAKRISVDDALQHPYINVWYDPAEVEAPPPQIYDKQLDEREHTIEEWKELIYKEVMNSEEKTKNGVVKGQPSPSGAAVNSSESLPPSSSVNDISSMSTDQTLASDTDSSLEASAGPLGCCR
Insulin receptor-related protein (Homo sapiens), sequence (P14616 27-742 limits assumed): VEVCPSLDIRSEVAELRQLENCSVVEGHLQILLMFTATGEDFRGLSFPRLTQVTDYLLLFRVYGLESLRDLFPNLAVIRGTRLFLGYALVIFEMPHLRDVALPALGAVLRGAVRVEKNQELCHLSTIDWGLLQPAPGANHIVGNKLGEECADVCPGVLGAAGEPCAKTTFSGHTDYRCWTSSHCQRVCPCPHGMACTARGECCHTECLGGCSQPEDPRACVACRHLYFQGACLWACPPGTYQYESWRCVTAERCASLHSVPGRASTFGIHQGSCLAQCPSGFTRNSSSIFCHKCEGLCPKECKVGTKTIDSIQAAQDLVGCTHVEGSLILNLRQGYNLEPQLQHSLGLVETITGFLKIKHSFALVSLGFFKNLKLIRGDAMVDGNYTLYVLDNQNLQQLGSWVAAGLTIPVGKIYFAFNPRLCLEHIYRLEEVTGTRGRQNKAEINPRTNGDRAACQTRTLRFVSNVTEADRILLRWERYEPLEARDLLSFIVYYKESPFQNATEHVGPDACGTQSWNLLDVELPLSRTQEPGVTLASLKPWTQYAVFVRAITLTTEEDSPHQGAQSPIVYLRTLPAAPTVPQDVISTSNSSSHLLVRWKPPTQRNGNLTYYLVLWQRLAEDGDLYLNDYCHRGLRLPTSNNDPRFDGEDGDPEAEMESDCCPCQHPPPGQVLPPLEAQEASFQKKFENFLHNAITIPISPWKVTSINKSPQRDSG
Insulin receptor-related protein (Homo sapiens), sequence (P14616 747-1297 limits assumed): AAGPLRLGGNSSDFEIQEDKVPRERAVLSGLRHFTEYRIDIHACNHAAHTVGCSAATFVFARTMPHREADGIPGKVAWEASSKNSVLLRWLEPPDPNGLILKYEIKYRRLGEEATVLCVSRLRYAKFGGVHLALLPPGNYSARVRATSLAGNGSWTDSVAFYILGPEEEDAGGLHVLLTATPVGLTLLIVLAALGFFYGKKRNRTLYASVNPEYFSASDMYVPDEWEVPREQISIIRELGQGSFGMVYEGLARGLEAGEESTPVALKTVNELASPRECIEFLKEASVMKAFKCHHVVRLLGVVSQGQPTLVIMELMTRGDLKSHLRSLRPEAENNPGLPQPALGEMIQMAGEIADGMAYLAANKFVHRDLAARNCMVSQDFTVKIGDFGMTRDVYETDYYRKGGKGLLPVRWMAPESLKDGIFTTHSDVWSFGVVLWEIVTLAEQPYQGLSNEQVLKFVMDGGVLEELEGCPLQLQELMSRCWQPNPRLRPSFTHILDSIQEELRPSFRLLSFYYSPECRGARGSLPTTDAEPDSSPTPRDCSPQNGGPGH
Interleukin-1 receptor-associated kinase 1 (Homo sapiens), sequence (P51617 whole entry, looked up): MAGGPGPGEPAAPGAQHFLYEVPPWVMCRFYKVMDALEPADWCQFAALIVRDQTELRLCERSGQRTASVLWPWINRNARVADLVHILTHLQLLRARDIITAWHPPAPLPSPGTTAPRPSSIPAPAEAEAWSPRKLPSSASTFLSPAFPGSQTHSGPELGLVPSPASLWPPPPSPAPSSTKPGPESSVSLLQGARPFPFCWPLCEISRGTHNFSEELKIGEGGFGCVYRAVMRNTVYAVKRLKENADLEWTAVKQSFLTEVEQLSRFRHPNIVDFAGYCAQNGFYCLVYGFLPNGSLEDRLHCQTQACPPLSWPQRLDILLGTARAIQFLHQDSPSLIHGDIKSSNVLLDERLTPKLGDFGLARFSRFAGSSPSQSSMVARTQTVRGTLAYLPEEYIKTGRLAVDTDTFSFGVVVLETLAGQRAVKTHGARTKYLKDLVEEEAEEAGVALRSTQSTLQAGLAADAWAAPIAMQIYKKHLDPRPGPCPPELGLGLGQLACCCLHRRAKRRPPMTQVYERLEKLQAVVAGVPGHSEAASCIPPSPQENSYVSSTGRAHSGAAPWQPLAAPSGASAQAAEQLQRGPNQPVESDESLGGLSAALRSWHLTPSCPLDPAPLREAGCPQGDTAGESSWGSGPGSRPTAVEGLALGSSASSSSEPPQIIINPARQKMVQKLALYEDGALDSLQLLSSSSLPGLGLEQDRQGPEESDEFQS
Mitogen-activated protein kinase 8 (Homo sapiens), sequence (P45983 whole entry): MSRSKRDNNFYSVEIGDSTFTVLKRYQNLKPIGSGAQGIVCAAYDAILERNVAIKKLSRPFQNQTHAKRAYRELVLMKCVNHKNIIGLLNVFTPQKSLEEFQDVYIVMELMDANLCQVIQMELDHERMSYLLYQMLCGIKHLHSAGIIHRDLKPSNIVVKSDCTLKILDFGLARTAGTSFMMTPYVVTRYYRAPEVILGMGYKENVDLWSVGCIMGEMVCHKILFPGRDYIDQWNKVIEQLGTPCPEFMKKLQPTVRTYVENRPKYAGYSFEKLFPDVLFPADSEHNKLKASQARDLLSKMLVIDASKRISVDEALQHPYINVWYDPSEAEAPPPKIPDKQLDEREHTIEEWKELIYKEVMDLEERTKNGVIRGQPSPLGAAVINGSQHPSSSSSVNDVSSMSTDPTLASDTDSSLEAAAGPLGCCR

Regarding `Nc1n[nH]c2nc3ccccc3nc12`, the residual activity in assay [1] turned out to be 98%; in [2] it was 98%; in assay [3], 93%; in assay [4], 67%; in assay [5], 122%; in assay [6], 86%. Also, the residual activity in assay [7] was determined as 98%; in assay [8], 91%; in assay [9] it was 100%; in assay [10], 84%; in [11] it was 80%.

`Nc1nc(Nc2ccc(S(N)(=O)=O)cc2)nn1C(=O)c1c(F)cccc1F`: the residual activity was 43% in [2]; 96% in assay [3]; 37% in assay [4]; 112% in assay [5]; 57% in assay [6]; 40% in [12]. Also, the residual activity in assay [7] is 11%; in [8], 0%; in assay [13], 7%; in [14], 1%; in assay [9], 102%; in assay [10] it was 48%. Further, the residual activity in assay [11] was determined as 51%.

On to `O=C(c1cc2cc(O)ccc2[nH]1)c1cc2cc(O)ccc2[nH]1`, for which the residual activity in assay [1] turned out to be 65%; in [2] it was 23%; in [3] it was 50%; in assay [4] it was 20%; in [6], 55%; in [15] it was 64%. Also, the residual activity in assay [12] came to 16%; in assay [13], 64%; in assay [14], 17%; in assay [11], 51%.

Consider `O=c1c(-c2ccc(F)cc2)c(-c2ccncc2)[nH]n1-c1ccc(Cl)cc1`, for which the residual activity in assay [9] was 7%; in assay [10], -10%; in assay [11] it was -2%.

Turning to `Cc1cc(C)c(/C=C2\C(=O)Nc3ccccc32)[nH]1`, the residual activity amounted to 76% in assay [1]; 75% in assay [2]; 39% in assay [3]; 13% in assay [4]; 65% in assay [5]; 3% in assay [6]. The results for the residual activity in assay [9] and in assay [10] were 102% and 101%, respectively.

For the molecule `Cn1c2ccccc2c2c3c(c4c5ccccc5n(CCC#N)c4c21)CNC3=O`, the residual activity in [1] was 47%; in assay [2], 44%; in assay [3] it was -1%; in assay [4], 4%; in assay [5], 69%; in assay [6], 53%. In addition, the residual activity in [15] is 4%; in assay [12] it was 4%; in [7], 4%; in assay [8], 3%; in assay [13], 1%; in [14] it was 2%. For the same molecule, the residual activity in assay [16] stood at 31%; in assay [10], 73%; in [11] it was 7%.

With `O=C1Nc2ccccc2/C1=C\c1c(Cl)[nH]c2ccccc12`, the residual activity in assay [4] amounted to 69%; in [14], 85%; in [10], 76%; in assay [11], 83%.

As to `O=C1Cc2c([nH]c3ccc([N+](=O)[O-])cc23)-c2ccccc2N1`, the residual activity in [8] was determined as 106%; in [13] it was 101%; in [14] it was 101%; in assay [17], 109%; in assay [9], 104%; in [10] it was 101%. The residual activity in assay [11] was found to be 70%.

As to `COc1ccc(-c2cnc3c(-c4ccsc4)cnn3c2)cc1`, the residual activity stood at 98% in [1]; 84% in assay [2]; 124% in assay [3]; 94% in assay [4]; 92% in assay [14]; 100% in [9]. The residual activity in assay [10] turned out to be 100%; in assay [11], 88%.

Consider `c1ccc(-c2cnc(Nc3ccc(OCCN4CCCC4)cc3)s2)cc1`, for which the residual activity was determined as 42% in assay [2]; 124% in assay [3]; 80% in assay [4]; 135% in assay [5]; 65% in [6]; 81% in assay [15]. The residual activity in assay [12] came out at 30%; in [7], 111%; in assay [8], 105%; in assay [17], 112%; in assay [16] it was 70%; in assay [11], 80%.
